Test [1] can be described thus: BSK_BT_PBMCCytotoxicity: PBMC Cytotoxicity Assessment in the BioMAP Diversity Plus: BT Assay (AID 2284225).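 Also: PBMC viability measured by Alamar Blue dye reduction fluorescence.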 Particulars: primary human B cells with PBMC. An outline of the steps:
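PBMC (75,000/well) pretreated with compound 1 h, then activated with SEB and TSST-1 (20 ng/mL each final), incubated 90 h; Alamar Blue added 6 h, fluorescence read at 546/580 nm. Fitted relative to DMSO.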

Read-out in test [2]: Secreted IgG (sIgG), gene 3500
Briefly: BSK_BT_sIgG: BioMAP Diversity Plus: BT Assay for Secreted IgG (sIgG) Biomarker Activity (AID 2284226). Particulars: primary human B cells with PBMC. The gist of the method: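 Read-out: ELISA for secreted IgG after 24 h of chemical exposure in a B cell plus PBMC co-culture. Values reflect upward-direction fitting against DMSO negative controls.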

Test [3] can be described thus: BSK_BT_Bcell_Proliferation: Viability Assessment in the BioMAP Diversity Plus: BT Assay for B cell Proliferation (AID 2284227). The settings on record: primary human B cells with PBMC. An outline of the steps: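 SRB-based protein staining (0.1% SRB after 10% TCA fixation, 560 nm) quantifies proliferation in human B cells co-cultured with PBMC, 72 h post-dosing, with signal gain scored relative to DMSO negative control.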

Read-out in test [4]: Interleukin 6 (IL6), IL6 (gene 3569)
The experiment in a line: BSK_BT_xIL6: BioMAP Diversity Plus: BT Assay for Interleukin 6 (IL6) Biomarker Activity (AID 2284228). Particulars: primary human B cells with PBMC. An outline of the steps: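 Human B cell plus PBMC co-culture exposed to test chemical for 24 h; secreted IL-6 quantified by Luminex xMAP bead assay. Activity fitted in the positive direction against DMSO as negative control and baseline.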

Read-out in test [5]: Interleukin 17A (IL17A), IL17A (gene 3605)
The experiment in a line: BSK_BT_xIL17A: BioMAP Diversity Plus: BT Assay for Interleukin 17A (IL17A) Biomarker Activity (AID 2284229). Particulars: primary human B cells with PBMC. The gist of the method:
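B cells co-cultured with PBMC were exposed to test chemicals, and secreted IL-17A was quantified 24 h after dosing by Luminex xMAP bead immunoassay. Activity was fitted in the gain direction against DMSO as baseline.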

Read-out in test [6]: Vascular cell adhesion molecule 1 (VCAM1), VCAM1 (gene 7412)
Briefly: BSK_MyoF_VCAM1: BioMAP Diversity Plus: MyoF Assay for Vascular cell adhesion molecule 1 (VCAM1) Biomarker Activity (AID 2284231). The settings on record: primary human lung fibroblasts. The gist of the method: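 Primary human lung fibroblasts were dosed with test chemical for 24 h, then cell-surface VCAM-1 was measured by ELISA. Activity was fitted in the positive direction against DMSO as negative control and baseline.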

Read-out in test [7]: Collagen I, COL1A1 (gene 1277)
The experiment in a line: BSK_MyoF_CollagenI: BioMAP Diversity Plus: MyoF Assay for Collagen I Biomarker Activity (AID 2284238). Particulars: primary human lung fibroblasts. An outline of the steps: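 Human lung fibroblasts were exposed to test chemical for 24 h, then Collagen I was quantified by ELISA. Activity was fitted in the increasing direction against DMSO as the negative control and baseline.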

Read-out in test [8]: Collagen III, COL3A1 (gene 1281)
The experiment in a line: BSK_MyoF_CollagenIII: BioMAP Diversity Plus: MyoF Assay for Collagen III Biomarker Activity (AID 2284239). Particulars: primary human lung fibroblasts. An outline of the steps: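 Human lung fibroblasts were dosed with chemicals and, 24 hours later, collagen III was measured by ELISA. Activity was fitted in the positive direction against the DMSO negative-control baseline.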

Read-out in test [9]: Interleukin 17F (IL17F), IL17F (gene 112744)
Briefly: BSK_BT_xIL17F: BioMAP Diversity Plus: BT Assay for Interleukin 17F (IL17F) Biomarker Activity (AID 2284243). The settings on record: primary human B cells with PBMC. An outline of the steps:
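B cell/PBMC co-culture (human primary), 24 h compound exposure; sIL-17F by Luminex xMAP; gain-of-signal fit vs DMSO baseline.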

Read-out in test [10]: Actin alpha 1 (ACTA1), ACTA1 (gene 58)
Briefly: BSK_MyoF_ACTA1: BioMAP Diversity Plus: MyoF Assay for Actin alpha 1 (ACTA1) Biomarker Activity (AID 2284244). The settings on record: primary human lung fibroblasts. The gist of the method:
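Lung fibroblasts, human primary, 24 h compound exposure → a-SMA ELISA. Positive-direction fit vs DMSO control.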

The nature of test [11]: CCTE_Mundy_HCI_Cortical_Synap_Neur_Matur_CellBodySpotCount: CCTE's Synaptogenesis and Neurite Maturation Assay in rat cortical cells for Cell Body Spot Count, Mundy Lab (AID 2284223). An outline of the steps: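 Rat primary cortical cultures received AraC at DIV 5 to arrest glia, were dosed with chemical at DIV 7 with media change, and were fixed at DIV 12 (288.33 h). Synaptophysin puncta on MAP2-positive cell bodies per neuron were counted by high-content imaging versus DMSO.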

Test [12] is described as follows: CCTE_Mundy_HCI_hNP1_Pro_ResponderAvgInten: CCTE's Proliferation Assay in human neuroprogenitor cells, Mundy Lab (AID 2284224; active = hit-call score of the fitted dose curve at least 0.9, where 1 is the maximum). The gist of the method: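 Proliferation was scored as BrdU labelling intensity in human neural progenitors derived from WA09 embryonic cells, measured 26.25 hours after chemical dosing. Activity was fitted relative to DMSO.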
Test [13] can be described thus: CCTE_Mundy_HCI_Cortical_NOG_NeuronCount: CCTE's Neurite Outgrowth Assay in rat cortical cells for Neuron Count, Mundy Lab (AID 2284236; active = hit-call score of the fitted dose curve at least 0.9, where 1 is the maximum;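 also: neurons counted by imaging betaIII-tubulin and Hoechst stained cortical cells; cells exposed to compound for about 48 hours before fixation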). The gist of the method:
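Read-out: neuron number by high-content imaging of betaIII-tubulin (Alexa Fluor-488) and Hoechst-labelled rat primary cortical cells.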

Test [14] is described as follows: CCTE_Mundy_HCI_Cortical_NOG_BPCount: CCTE's Neurite Outgrowth Assay in rat cortical cells for Branch Point Count, Mundy Lab (AID 2284237).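 Also: branch points counted about two days after chemical exposure.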 The gist of the method:
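Measured 50.33 h after dosing, this morphology endpoint uses rat primary cortical cultures labelled for betaIII-tubulin. Branch points are quantified by high-content imaging, with DMSO as negative control and baseline.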

Test [15] can be described thus: CCTE_Mundy_HCI_hNP1_Casp3_7: CCTE's Caspase-Glo 3/7 Assay in human neuroprogenitor cells for Apoptosis, Mundy Lab (AID 2284240). An outline of the steps:
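Apoptosis is scored by activated caspase-3/7 luminescence in WA09-derived neural progenitor cells, measured 26.5 h after chemical dosing. Values represent gain of signal relative to DMSO vehicle.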

A short description of test [16]: CCTE_Mundy_HCI_Cortical_Synap_Neur_Matur_NeuronCount: CCTE's Synaptogenesis and Neurite Maturation Assay in rat cortical cells for Neuron Count, Mundy Lab (AID 2284242; active = hit-call score of the fitted dose curve at least 0.9, where 1 is the maximum;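 also: hits reduce neuron count versus DMSO baseline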). An outline of the steps: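 Neuron number was scored by automated high-content imaging of Hoechst- and MAP2-labelled rat primary cortical cells. Glial growth was arrested with AraC at DIV 5, compounds were applied from DIV 7, and cultures ended at DIV 12.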

Read-out in test [17]: Tumor necrosis factor (Homo sapiens) (UniProt P01375)
The experiment in a line: BSK_BT_xTNFa: BioMAP Diversity Plus: BT Assay for Tumor necrosis factor alpha (TNF-alpha) Biomarker Activity (AID 2284230). The settings on record: primary human B cells with PBMC. The gist of the method: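 Compounds were added to a B cell plus PBMC co-culture, and after 24 h secreted TNF-alpha was quantified with Luminex xMAP technology, with responses fitted upward from the DMSO control.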

Test [18] in a line: UKN2_HCS_IMR90_cell_viability: Viability Assessment in the University of Konstanz (UKN) Leist Lab Neural Crest Cell Migration Assay in human induced IMR90 Pluripotent Stem Cells (UKN2) (AID 2284233).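 Also: viability of neural crest cells differentiated from IMR90 iPSC measured by calcein-AM fluorescence imaging; cells exposed to compound for 24 h after a 24 h migration phase.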 The gist of the method:
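Human IMR90-derived neural crest cells were allowed to migrate for 24 h into a cell-free zone, then exposed to test chemicals for 24 h. Calcein-AM and Hoechst staining with high-content imaging gave viability, analysed against DMSO baseline.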

A short description of test [19]: CCTE_Mundy_HCI_hNP1_CellTiter: CCTE's Cell Titer-Glo 2 Assay in human neuroprogenitor cells for Viability, Mundy Lab (AID 2284241; active = hit-call score of the fitted dose curve at least 0.9, where 1 is the maximum). An outline of the steps: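 Human neural progenitor cells (hNP1, WA09-derived) were plated on poly-L-ornithine/laminin and grown 40 to 44 hours at 37 °C, 5% CO2 before chemical addition. Twenty-four hours later, ATP was measured by CellTiter-Glo luminescence; loss of signal versus DMSO indicates reduced viability.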
On the technique in general: Cellular ATP, detected with luciferase, serves as a proxy for viable cell number.

Where “and” joins values, the source holds several entries; their conditions need not be identical. Equal entries are not always repeated. Inconclusive results are not listed. Some compounds were tested as several samples or in several runs, with calls that do not always agree. Calls of active or inactive are those of the source. The calls were made as follows, unless noted: active = hit-call score of the fitted dose curve at least 0.9, where 1 is the maximum; inactive = score below 0.9.

Sequence of Tumor necrosis factor (Homo sapiens) (P01375 whole entry, looked up): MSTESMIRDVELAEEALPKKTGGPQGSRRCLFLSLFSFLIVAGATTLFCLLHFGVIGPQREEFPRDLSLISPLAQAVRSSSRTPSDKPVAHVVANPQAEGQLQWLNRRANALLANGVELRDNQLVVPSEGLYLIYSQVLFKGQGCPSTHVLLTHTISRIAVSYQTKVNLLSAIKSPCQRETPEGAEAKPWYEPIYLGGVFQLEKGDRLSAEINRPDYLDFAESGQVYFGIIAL

`C#CCOC(=O)/C=C(C)/C=C/CC(C)CCCC(C)C` (stereo not drawn): the result in test [1], in [3], in test [4], in [5], in test [7] and in test [8] was inactive. Besides, in test [9], the result was inactive. Also, the AC50 (commonly the concentration giving half of the maximal activity seen) was 20 µM (active) in test [2], 20 µM (active) in [6] and 16.4 µM (active) in test [10].
On to `CC1(C)[C@H](C(=O)O[C@H](C#N)c2cccc(Oc3ccccc3)c2)[C@@H]1/C=C(\Cl)C(F)(F)F`, for which the AC50 is 3.52 µM (active) in test [11]; 17.1 µM (active) and 8.49 µM (active) in test [4]; 17.1 µM (active) in [5]; 20.2 µM (active) in test [14]; 3.56 µM (active) in [16]; 17.1 µM (active) and 14.6 µM (active) in test [9]. Moreover, the call in test [12], in [1], in test [3], in test [5], in [6] and in [13] was inactive. The result in [7], in test [8], in test [15] and in test [10] was inactive.
Take `CCC(C)(C#N)N=NC(C)(C#N)CC` (stereo not drawn): the result in test [1], in test [3], in test [4], in test [5], in test [17] and in [6] was inactive. Besides, the outcome in test [7], in test [8], in test [9] and in test [10] was inactive.
In the case of `CCOP(=S)(OCC)OP(=S)(OCC)OCC`, the outcome in test [1], in test [2], in [3], in test [4], in test [5] and in [6] was inactive. In addition, the outcome in test [7], in test [8], in [9] and in test [10] was inactive.
In the case of `C=CC(Cl)CCl` (stereo not drawn), the outcome in test [1], in test [3], in test [4], in test [5], in test [8] and in [9] was inactive. In addition, the outcome in [10] was inactive. Moreover, the half-maximal activity concentration (AC50) is 4.05 µM (active) in [6] and 0.0855 µM (active) in test [7].
Take `OC(Cc1ccccc1Cl)(Cn1[nH]cnc1=S)C1(Cl)CC1` (stereo not drawn): the call in test [11], in test [1], in test [3], in test [4], in test [5] and in test [17] was inactive. For the same compound, the compound was called inactive in test [13], in test [19] and in test [9]. Moreover, the AC50 in test [12] is 31.6 µM (active); in test [6], 30.1 µM (active); in test [18], 63.1 µM (active); in [14], 50 µM (active); in test [7], 31.4 µM (active); in test [8], 30.5 µM (active). The results for the AC50 in [15], in test [16] and in test [10] were 91 µM (active), 83.8 µM (active) and 25.3 µM (active), respectively.
